Shown are actives, neighbours in structure and some others; about 21% of the full set was active somewhere.
Shiga inhibitor: A qHTS for Small Molecule Inhibitors of Shiga Toxin | Vero cells, Shiga toxin protein synthesis inhibition reporter | inhibition, % at 38.7 µM | 9.2% of 290,000 active; in the data active = inhibition mostly above about 28%, no sharp cut-off; inactive = mostly below about 43%; note: 0% is about no effect
SARS PLP yeast: qHTS of Yeast-based Assay for SARS-CoV PLP; Potency, µM (series often up to 32.9 µM), for the others: at the highest dose activity, positive = growth rescue, hits mostly activators; 0.19% of 330,000 active; S. cerevisiae expressing SARS-CoV PLpro, growth rescue; calls by dose curve; note: potency is the fitted concentration of half-maximal effect; 0% is about no effect; nearly all actives have a fitted effect of over 55% in size
NS1 function inh: qHTS Assay for Inhibitors of Influenza NS1 Protein Function | Potency, µM (titrated, usually from 46.1 µM), inactives show top-dose activity, positive = more growth | 0.4% of 270,000 active | AID 2326, 2010; calls by dose curve; note: potency is the fitted concentration of half-maximal effect; actives are rising curves; nearly all actives have a fitted effect of over 50% in size
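Read-out: OD600 growth recovery of NS1-expressing budding yeast. Cells grown overnight at 30C in -URA glucose medium, washed, resuspended and diluted 1:100 in 2% galactose assay medium, pH 6.0. Same strain lacking NS1 served as positive control.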
CHX counter: Cycloheximide Counterscreen for Small Molecule Inhibitors of Shiga Toxin; cell reporter, cycloheximide protein synthesis inhibition counterscreen; max response, %; 12% of 300,000 active; AID 2314, 2010; in the data active = max response mostly above about 13%, no sharp cut-off; inactive = mostly below about 14%; note: read at 38.3 µM for the half of the compounds with a filed dose; 0% is about no effect
Pf growth 96h: Primary qHTS for delayed death inhibitors of the malarial parasite plastid, 96 hour incubation; 6.9% of 320,000 active; Potency, µM (doses to about 28.7 µM), for inactives: at the highest dose activity change, negative = inhibition, actives largely listed as inhibitors; AID 504834, 2011; P. falciparum luciferase reporter growth, 96 h; note: potency is the fitted concentration of half-maximal effect; % is set by controls: 0 for no effect and ±100 for the full control effect
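Readout is luminescence from an integrated firefly luciferase in P. falciparum. Red cells, 2% hematocrit and 0.05% parasitemia final, were cultured with compound through two parasite generations (96 hours) at 37 C, 5% CO2.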
Pf growth 48h: Primary qHTS for delayed death inhibitors of the malarial parasite plastid, 48 hour incubation; P. falciparum luciferase growth in erythrocytes, 48 h; Potency, µM (highest dose often 28.7 µM), inactives show top-dose activity change, negative = inhibition, usual class: inhibitors; 5.9% of 310,000 active; note: potency is the fitted concentration of half-maximal effect; % is set by controls: 0 for no effect and ±100 for the full control effect
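Here the parasites carry a stable luciferase gene and grow inside erythrocytes in Albumax-based RPMI medium with compound for one erythrocytic cycle. Activity is scored as loss of luminescent signal.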
Starred values were filed as active, the others as inactive; ? = inconclusive; . = no result shown; ! = not confirmed by another sample. Unless noted, calls come from the whole dose curve; as a rule, active = well fitted inhibition curve with a large enough effect; inconclusive = small, poorly fitted or top-dose-only effect, or another doubt; inactive = no such curve, though single readings can be large or run the other way.

SMILES	Shiga inhibitor	SARS PLP yeast	NS1 function inh	CHX counter	Pf growth 96h	Pf growth 48h
COc1ccc(C2/C=C\CN(S(=O)(=O)c3ccc(-c4ccccc4)cc3)CC(=O)N2Cc2ccc(F)cc2)cc1 (stereo not given)	68*!	-5%	7%	36	4.7µM*	12µM*
Cc1cccc(Nc2nnc(C)c(=O)n2N)c1	-5	6%	18%	-3	67%	-12%
COC(=O)Cc1ccc(NC(=S)N2CCCC(CO)C2)cc1 (stereo not given)	-24	3%	-1%	-1	97%	15µM*
COc1cc(/C=N/Nc2ccccn2)ccc1OCC(C)C	62*	-2%	.	34*	?	26%
CSc1nsc(SCC(=O)Nc2nncs2)n1	16	4%	.	-5	39%	1%
Cc1[nH]c2ccccc2c1/C=N/NC(=S)NCc1ccccc1	-11	1%	.	13	7%	203%
O=C1CNC(=S)N1CCc1ccccc1Cl	16	2%	1%	-3	13%	6%
O=c1cc(-c2ccccc2)[nH]n1-c1nc2ccccc2s1	22	-3%	-58%	13	5.2µM*	16%
COCCn1c(C)cc(C(=O)COC(=O)c2ccc(S(=O)(=O)N(C)C)cc2)c1C	.	-2%	.	.	.	.
Cc1ccc(S(=O)(=O)c2c(N)n(/N=C/c3ccco3)c3nc4ccccc4nc23)cc1C	-12	2%	?	-9	3.3µM*	2.1µM*
Cc1cc(NC(=O)Nc2ccc(N(C)C)cc2)c2cc(F)cc(F)c2n1	34*	.	.	28*	.	.
CN(C)CCOc1nc(-c2ccccc2)nc2c1oc1ccccc12	-8	-4%	-52%	2	10µM*	9.3µM*
O=C(COc1ccc2c3c(c(=O)oc2c1)CCC3)N1CCCCC1	86*	1%	0%	25*	36%	28%
COc1ccc(C(CNC(=O)c2ccc(S(=O)(=O)N3CC(C)CC(C)C3)cc2)N(C)C)cc1 (stereo not given)	.	9%	.	.	.	.
CCOc1cc(N2CCOCC2)c(OCC)cc1NC(=O)CN1CCC(Cc2ccccc2)CC1	-13	11%	4%	-1	?	-22%
CC(C)(C)NC(=O)C(c1cccs1)N(C(=O)c1csnn1)c1ccccc1F (stereo not given)	-6	0%	-2%	1	?	-10%
COc1ccc2[nH]c(C(=O)O)c(CCC(=O)O)c2c1	-14	-3%	19%	-3	?	1%
COc1ccc(C2NS(=O)(=O)N=C2N)cc1 (stereo not given)	-14	1%	.	12	40%	3%
COc1ccc(S(=O)(=O)N2CCN(CC(=O)Nc3cc(C(F)(F)F)ccc3Cl)CC2)cc1	-9	-6%	3%	-3	17%	4.7µM*
CCOc1ccc(NC(=O)CN2C(=O)C(C)SC(C)C2=O)cc1 (stereo not given)	54	-4%	.	25*	60%	-14%
CCN1CCN(c2ccc(S(=O)(=O)N3CCCCC3)cc2NC(=O)CC(C)c2ccccc2)CC1 (stereo not given)	.	-4%	.	.	?	9.3µM*
CC(=O)c1cccc(NC(=O)c2ccco2)c1	39	1%	-52%	1	92%	24%
COC(=O)CNC(c1ccccc1)c1cc(Br)ccc1N (stereo not given)	14	-1%	6%	0	24%	8%
C#CCOCCOCCOCCNc1nc(N2CCN(C(=O)CCCCCCCCCCNC(=O)Cn3cc(C[C@@H](C)O)nn3)CC2)nc(N2CCN(C(=O)CCCCCCCCCCNC(=O)[C@H](CCCCN)n3cc(CCCC(=O)O)nn3)CC2)n1	.	1%	.	.	?	5.2µM*
Cc1cccc2c1Oc1ccccc1[C@@H]2NC(=O)c1ccc([N+](=O)[O-])cc1	.	.	6%	.	.	.
COc1ccccc1NS(=O)(=O)c1cc([N+](=O)[O-])ccc1N/N=C/c1c[nH]c2ccccc12	-14	-2%	4%	0	.	?
CCOc1ccccc1NC(=O)/C(C#N)=C/c1c(C)nn(-c2ccc(F)cc2)c1Cl	85*	20%	18%	47*	21%	-16%
COc1cc(CNCc2ccc(C)cc2)cc(OC)c1OC	12	0%	10%	-3	?	-25%

Screening data from PubChem.
